# Experimental data from PubChem BioAssay (EPA / NIEHS).
# Where “and” joins values, the source holds several entries; their conditions need not be identical. Identical values can stand only once. Where a structure was tested more than once in an assay, its records may differ in their call. Calls of active or inactive are those of the source. Rule for the calls: active = hit-call score of the fitted dose curve at least 0.9, where 1 is the maximum; inactive = score below 0.9.
# Key:
# [1] = ATG_Ets_CIS: Attagene CIS-FACTORIAL HepG2 Assay for human Erythroblast Transformation Specific (ETS) (AID 2282941); settings: HepG2 ETS cis-reporter transcription, actives raise or lower the signal
# Procedure, shortened: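 HepG2 cells transfected with multiple cis-regulated reporter units measuring endogenous ETS-driven transcription, 24 h after dosing. Reporter mRNA quantified by RT-PCR with capillary electrophoresis; bidirectional fit relative to DMSO.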
# [2] = target: Hepatocyte nuclear factor 3-beta (Homo sapiens) (UniProt Q9Y261); experiment: ATG_FoxA2_CIS: Attagene CIS-FACTORIAL HepG2 Assay for human Forkhead box A2 (FOXA2) (AID 2282942); settings: HepG2 cis-reporter transcription factor activity, 24 h; actives raise or lower the signal
# Procedure, shortened: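 Multiplexed cis-element reporter assay in transiently transfected HepG2. Twenty-four hours post-dosing, RNA was reverse-transcribed, amplified, FAM-labelled, HpaI-digested and separated by CE. Activity gain or loss relative to DMSO.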
# [3] = ATG_GATA_CIS: Attagene CIS-FACTORIAL HepG2 Assay for human GATA Binding Protein (AID 2282944); settings: HepG2 GATA cis-element reporter, Attagene multiplex mRNA; actives raise or lower the signal
# Procedure, shortened: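 Transfected cis-reporter HepG2 cells were treated with chemicals for 24 hours. Total RNA was then converted to cDNA, amplified with reporter-specific primers and analysed by fluorescent capillary electrophoresis, using DMSO-treated wells as baseline.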
# [4] = ATG_GLI_CIS: Attagene CIS-FACTORIAL HepG2 Assay for human Zinc Finger Protein GLI1 (AID 2282945); settings: HepG2, Attagene cis-factorial reporter mRNA, GLI element; actives raise or lower the signal
# Procedure, shortened: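 Bidirectional curve fits relative to DMSO, using reporter mRNA levels from RT-PCR plus capillary electrophoresis. Cells were HepG2 transiently carrying cis-regulated reporter constructs, harvested 24 h after dosing.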
# [5] = target: Bile acid receptor (Homo sapiens) (UniProt Q96RI1); experiment: ATG_IR1_CIS: Attagene CIS-FACTORIAL HepG2 Assay for human Nuclear Receptor Subfamily 1 Group H Member 4 (NR1H4), IR1 submotif (AID 2282946); settings: IR1 reporter transcription, actives raise or lower the signal
# Procedure, shortened: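 Cells (human HepG2) carry transiently transfected cis-promoter reporter transcription units. Compounds are incubated 24 h, total RNA is reverse-transcribed and amplified, and labelled fragments are resolved by capillary electrophoresis. Curves use DMSO as baseline.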
# [6] = ATG_M_32_CIS: Attagene CIS-FACTORIAL HepG2 Assay for M32 Transcription Factor (Internal Marker) (AID 2282949); settings: HepG2 Attagene cis-factorial M32 reporter, mRNA; actives raise or lower the signal;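 note: background control marker of the multiplexed CIS panel rather than a real target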
# Procedure, shortened: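 Fluorescent capillary electrophoresis peaks of HpaI-digested, FAM-labelled RT-PCR reporter products give the signal. Source: transiently transfected human liver HepG2 cells, 24 h after chemical dosing; bidirectional fitting against DMSO.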
# [7] = target: Hypoxia-inducible factor 1-alpha (Homo sapiens) (UniProt Q16665); experiment: ATG_HIF1a_CIS: Attagene CIS-FACTORIAL HepG2 Assay for human Hypoxia Inducible Factor 1 (HIF1A) (AID 2282951); settings: HepG2 Attagene cis-factorial HIF1a reporter transcription; actives raise or lower the signal
# Procedure, shortened: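 Cis-element reporter constructs were transiently transfected into HepG2 cells, which were treated for 24 h; reporter RNA was reverse-transcribed, amplified, labelled and resolved by capillary electrophoresis.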
# [8] = target: Hepatocyte nuclear factor 6 (Homo sapiens) (UniProt Q9UBC0); experiment: ATG_HNF6_CIS: Attagene CIS-FACTORIAL HepG2 Assay for human Hepatocyte Nuclear Factor 6 (HNF6) (AID 2282952); settings: HepG2 Attagene cis-factorial HNF6 reporter transcription; actives raise or lower the signal
# Procedure, shortened: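 Transiently transfected HepG2 cells expressing cis-regulated reporter transcription units were exposed to chemical for 24 h in a 24-well format. Reporter transcript abundance was determined by fluorescence capillary electrophoresis.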
# [9] = target: Heat shock factor protein 1 (Homo sapiens) (UniProt Q00613); experiment: ATG_HSE_CIS: Attagene CIS-FACTORIAL HepG2 Assay for human Heat Shock Transcription Factor 1 (HSE) (AID 2282953); settings: HepG2 HSE cis-reporter, Attagene RNA transcription; actives raise or lower the signal
# Procedure, shortened: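 Liver-derived HepG2 cells carry transiently introduced multiple reporter units governed by cis promoters. Reporter RNA measured 24 h post-dose through reverse transcription, PCR amplification, fluorescent labelling and capillary electrophoresis, normalised to DMSO.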
# [10] = ATG_MRE_CIS: Attagene CIS-FACTORIAL HepG2 Assay for human Metal Responsive Element (MRE) (AID 2282954); settings: HepG2 MRE cis-reporter transcription, Attagene multiplex; actives raise or lower the signal
# Procedure, shortened: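 Transient MRTU transfection of HepG2 (FuGene 6); 24 h dosing; total RNA → oligo(dT) RT, PCR, 6-FAM primer extension, HpaI cut, CE. Bidirectional fit vs DMSO.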
# [11] = target: Paired box protein Pax-6 (Homo sapiens) (UniProt P26367); experiment: ATG_Pax6_CIS: Attagene CIS-FACTORIAL HepG2 Assay for human Paired Box 6 (PAX6) (AID 2282956); settings: HepG2 CIS-FACTORIAL PAX6 reporter transcription, RNA readout; actives raise or lower the signal
# Procedure, shortened: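 HepG2 cells transiently transfected with cis-promoter-driven multiplexed reporter units sensing endogenous transcription factor activity; 24 h chemical exposure. Reporter mRNA quantified by RT-PCR, 6-FAM labelling, HpaI digestion and capillary electrophoresis; bidirectional fit versus DMSO baseline.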
# [12] = ATG_PPRE_CIS: Attagene CIS-FACTORIAL HepG2 Assay for human Peroxisome Proliferator-activated Response Element (PPRE) (AID 2282958); settings: HepG2 PPRE cis-element reporter, Attagene transcription factor profiling; actives raise or lower the signal
# Procedure, shortened: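 DMSO served as negative control and baseline for bidirectional curve fitting. Signal came from PPRE-regulated reporter mRNA in HepG2 cells, measured 24 h post-dosing by RT-PCR, 6-FAM primer extension and capillary electrophoresis.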
# [13] = ATG_RORE_CIS: Attagene CIS-FACTORIAL HepG2 Assay for human RAR-related Orphan Receptor Element (RORE) (AID 2282959); settings: HepG2 Attagene cis-factorial RORE reporter, mRNA; actives raise or lower the signal
# Procedure, shortened: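 Transfect HepG2 with MRTUs; treat 24 h; extract RNA; RT with oligo(dT); PCR with reporter-specific primers; 6-FAM primer extension; HpaI digest 2 h at 37 C; capillary electrophoresis. Fit vs DMSO, bidirectional.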
# [14] = ATG_Sox_CIS: Attagene CIS-FACTORIAL HepG2 Assay for human SRY-box transcription factor (SOX) (AID 2282960); settings: HepG2 Attagene cis-factorial SOX reporter, mRNA; actives raise or lower the signal
# Procedure, shortened: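 Fluorescence-labelled cDNA fragments from reporter transcripts, sized by CE, give the signal. Cells: HepG2, transiently transfected with cis-regulated reporter units. Exposure 24 h; DMSO negative control; bidirectional curve fitting.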
# [15] = ATG_FoxO_CIS: Attagene CIS-FACTORIAL HepG2 Assay for human Forkhead box O (FoxO) (AID 2282943); settings: HepG2 Attagene cis-reporter, FoxO element, mRNA; actives raise or lower the signal
# Procedure, shortened: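 Endogenous transcription factor activity read from multiplexed cis-promoter reporter transcripts in transiently transfected HepG2, 24 h after dosing. Reporter RNA measured via RT-PCR plus capillary electrophoresis of FAM-labeled products; gain or loss relative to DMSO.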
# [16] = ATG_GRE_CIS: Attagene CIS-FACTORIAL HepG2 Assay for human Glucocorticoid Response Elements (GRE) (AID 2282947); settings: HepG2 GRE cis-reporter, Attagene multiplex mRNA; actives raise or lower the signal
# Procedure, shortened: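 Transient MRTU transfection of human HepG2 liver cells; cis-regulated reporters report endogenous factors. 24 h dosing → RNA isolation → RT-PCR → 6-FAM primer extension → HpaI cut → CE fragment analysis. Bidirectional fit, DMSO negative control.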
# [17] = ATG_ISRE_CIS: Attagene CIS-FACTORIAL HepG2 Assay for human Interferon Regulatory Factor 1 (IRF1) binding to an Interferon-Stimulated Response Element (ISRE) (AID 2282948); settings: HepG2 ISRE cis-reporter (Attagene), mRNA transcription readout; actives raise or lower the signal
# Procedure, shortened: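 Transiently transfected HepG2 cells carrying cis-element reporter units, dosed 24 hours. Reporter mRNA quantified by RT-PCR, fluorescent primer extension, HpaI digestion and capillary electrophoresis. Bidirectional fitting relative to DMSO.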
# [18] = ATG_PXRE_CIS: Attagene CIS-FACTORIAL HepG2 Assay for human Pregnane X Receptor Element (PXRE) (AID 2282957); settings: HepG2 Attagene CIS-FACTORIAL PXRE reporter, mRNA; actives raise or lower the signal
# Procedure, shortened: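 Cis-element reporter mRNA in human hepatoma HepG2 cells is measured 24 h post-dosing by RT-PCR, primer-extension labeling and capillary electrophoresis; gain or loss of signal is fitted relative to DMSO.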
# [19] = ATG_M_06_CIS: Attagene CIS-FACTORIAL HepG2 Assay for M06 Transcription Factor (Internal Marker) (AID 2282950); settings: HepG2 Attagene CIS-FACTORIAL M06 internal marker reporter; actives raise or lower the signal
# Procedure, shortened: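 Cells (HepG2, transiently carrying cis-driven reporter units) receive chemical for 24 h before RNA isolation. Reporter cDNA is PCR-amplified, FAM-labelled by primer extension, HpaI-digested and sized on a capillary analyser.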
# [20] = ATG_PBREM_CIS: Attagene CIS-FACTORIAL HepG2 Assay for human Phenobarbital-responsive Enhancer Module (PBREM) (AID 2282955); settings: HepG2 PBREM cis-reporter, Attagene multiplexed transcription; actives raise or lower the signal
# Procedure, shortened: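 Multiplexed cis-reporter readout in human hepatoma HepG2 cells; PBREM-regulated transcript quantified after 24 h exposure by fluorescent RT-PCR fragment analysis. Signal changes up or down fitted relative to DMSO.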
# Sequence of Bile acid receptor (Homo sapiens) (Q96RI1 whole entry, looked up, the tested form may be a part): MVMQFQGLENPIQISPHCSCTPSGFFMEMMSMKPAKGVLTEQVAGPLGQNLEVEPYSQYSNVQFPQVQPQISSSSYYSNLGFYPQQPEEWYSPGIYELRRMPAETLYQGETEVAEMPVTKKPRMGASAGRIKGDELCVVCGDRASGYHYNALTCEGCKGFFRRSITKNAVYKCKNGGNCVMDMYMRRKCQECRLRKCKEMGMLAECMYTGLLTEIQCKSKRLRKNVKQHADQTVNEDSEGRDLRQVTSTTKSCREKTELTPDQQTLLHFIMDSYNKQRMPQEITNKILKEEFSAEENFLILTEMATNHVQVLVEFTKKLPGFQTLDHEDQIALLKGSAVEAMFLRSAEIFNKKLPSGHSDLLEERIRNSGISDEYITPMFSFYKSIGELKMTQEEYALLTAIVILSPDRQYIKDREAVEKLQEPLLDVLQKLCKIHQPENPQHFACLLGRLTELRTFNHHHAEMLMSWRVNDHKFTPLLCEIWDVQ
# Sequence of Hepatocyte nuclear factor 3-beta (Homo sapiens) (Q9Y261 whole entry, looked up): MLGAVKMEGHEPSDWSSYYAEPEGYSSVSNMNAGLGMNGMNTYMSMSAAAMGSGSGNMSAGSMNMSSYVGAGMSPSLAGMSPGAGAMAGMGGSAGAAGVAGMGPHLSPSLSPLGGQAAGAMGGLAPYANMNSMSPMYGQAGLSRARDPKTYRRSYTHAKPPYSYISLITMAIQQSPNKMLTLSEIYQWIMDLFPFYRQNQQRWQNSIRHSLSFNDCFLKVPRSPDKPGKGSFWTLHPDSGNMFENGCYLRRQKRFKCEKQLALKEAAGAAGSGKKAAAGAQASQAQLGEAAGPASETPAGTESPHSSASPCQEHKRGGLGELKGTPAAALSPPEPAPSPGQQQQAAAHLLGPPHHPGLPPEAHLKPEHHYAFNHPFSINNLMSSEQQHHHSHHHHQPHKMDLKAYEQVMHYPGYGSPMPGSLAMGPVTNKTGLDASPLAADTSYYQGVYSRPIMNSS
# Sequence of Heat shock factor protein 1 (Homo sapiens) (Q00613 whole entry, looked up): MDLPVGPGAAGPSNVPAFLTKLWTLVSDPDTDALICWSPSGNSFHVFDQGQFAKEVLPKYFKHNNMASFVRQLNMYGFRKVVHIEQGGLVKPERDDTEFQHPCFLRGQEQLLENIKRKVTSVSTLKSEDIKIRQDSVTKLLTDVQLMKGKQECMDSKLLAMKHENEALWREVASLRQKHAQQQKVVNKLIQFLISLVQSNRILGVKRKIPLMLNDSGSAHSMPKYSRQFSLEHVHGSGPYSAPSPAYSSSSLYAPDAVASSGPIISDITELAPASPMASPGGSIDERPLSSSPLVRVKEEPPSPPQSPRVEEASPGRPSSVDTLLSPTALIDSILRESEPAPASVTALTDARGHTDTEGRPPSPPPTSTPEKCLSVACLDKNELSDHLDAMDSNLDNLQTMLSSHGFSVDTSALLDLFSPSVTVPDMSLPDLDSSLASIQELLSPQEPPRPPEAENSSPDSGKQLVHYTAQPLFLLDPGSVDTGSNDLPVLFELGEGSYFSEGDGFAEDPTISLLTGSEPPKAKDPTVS
# Sequence of Paired box protein Pax-6 (Homo sapiens) (P26367 whole entry, looked up): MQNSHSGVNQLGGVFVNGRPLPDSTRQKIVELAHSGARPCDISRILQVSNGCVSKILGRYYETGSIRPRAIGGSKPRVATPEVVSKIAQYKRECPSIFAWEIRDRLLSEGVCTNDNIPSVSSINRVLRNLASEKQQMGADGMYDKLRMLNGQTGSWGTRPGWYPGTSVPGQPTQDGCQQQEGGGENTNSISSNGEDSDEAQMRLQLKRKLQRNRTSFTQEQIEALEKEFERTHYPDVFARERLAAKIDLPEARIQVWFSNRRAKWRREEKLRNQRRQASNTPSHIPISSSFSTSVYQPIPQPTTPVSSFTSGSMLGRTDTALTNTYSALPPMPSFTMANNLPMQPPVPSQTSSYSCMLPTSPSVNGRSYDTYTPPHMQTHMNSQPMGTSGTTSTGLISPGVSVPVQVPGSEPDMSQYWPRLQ
# Sequence of Hepatocyte nuclear factor 6 (Homo sapiens) (Q9UBC0 whole entry, looked up): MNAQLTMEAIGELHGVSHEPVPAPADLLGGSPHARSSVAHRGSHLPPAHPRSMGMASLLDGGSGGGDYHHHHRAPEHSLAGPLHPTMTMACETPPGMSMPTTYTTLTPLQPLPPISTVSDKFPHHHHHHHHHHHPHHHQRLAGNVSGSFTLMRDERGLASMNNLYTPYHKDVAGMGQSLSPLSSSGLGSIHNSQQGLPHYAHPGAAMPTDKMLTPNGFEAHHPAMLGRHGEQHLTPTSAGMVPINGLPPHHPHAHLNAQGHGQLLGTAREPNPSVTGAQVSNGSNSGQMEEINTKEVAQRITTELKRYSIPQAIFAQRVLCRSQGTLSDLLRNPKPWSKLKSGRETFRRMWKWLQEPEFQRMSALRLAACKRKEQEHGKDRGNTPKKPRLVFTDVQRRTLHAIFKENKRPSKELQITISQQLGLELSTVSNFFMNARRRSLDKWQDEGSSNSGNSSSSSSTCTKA
# Sequence of Hypoxia-inducible factor 1-alpha (Homo sapiens) (Q16665 whole entry, looked up): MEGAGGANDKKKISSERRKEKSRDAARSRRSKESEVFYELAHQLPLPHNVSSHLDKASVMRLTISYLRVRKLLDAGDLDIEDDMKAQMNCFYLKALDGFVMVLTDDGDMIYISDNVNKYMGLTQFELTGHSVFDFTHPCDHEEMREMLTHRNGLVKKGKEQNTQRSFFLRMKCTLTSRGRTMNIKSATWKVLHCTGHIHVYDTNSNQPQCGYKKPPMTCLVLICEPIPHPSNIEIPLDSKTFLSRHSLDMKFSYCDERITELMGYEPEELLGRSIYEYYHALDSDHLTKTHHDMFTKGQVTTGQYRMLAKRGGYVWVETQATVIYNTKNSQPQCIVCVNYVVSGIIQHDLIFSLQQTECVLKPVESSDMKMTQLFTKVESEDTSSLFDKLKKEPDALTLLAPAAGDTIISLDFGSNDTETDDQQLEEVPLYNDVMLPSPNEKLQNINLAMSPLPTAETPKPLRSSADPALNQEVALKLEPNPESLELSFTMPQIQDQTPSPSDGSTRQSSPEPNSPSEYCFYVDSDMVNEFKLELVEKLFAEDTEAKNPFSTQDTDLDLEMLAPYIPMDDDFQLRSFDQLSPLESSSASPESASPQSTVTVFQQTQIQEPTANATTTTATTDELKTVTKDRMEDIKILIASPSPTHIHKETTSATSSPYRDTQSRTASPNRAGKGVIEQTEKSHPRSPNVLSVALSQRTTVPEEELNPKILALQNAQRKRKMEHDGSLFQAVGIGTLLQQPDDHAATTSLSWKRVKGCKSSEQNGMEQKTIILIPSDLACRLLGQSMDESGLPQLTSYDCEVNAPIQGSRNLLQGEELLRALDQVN
structure (smiles),measurement,setting,value
C[C@@H]1C[C@@H]([C@H](O)CC2CC(=O)NC(=O)C2)C(=O)[C@@H](C)C1,AC50,[1],6.31 µM (active) [middle of 4 runs]
same,AC50,[2],10.1 µM (active)
same,outcome,[2],inactive
same,outcome,[3],inactive
same,outcome,[4],inactive
same,AC50,[5],0.304 µM (active)
same,outcome,[5],inactive
same,outcome,[6],inactive
same,AC50,[7],119 nM (active) and 22.9 µM (active)
same,outcome,[7],inactive
same,outcome,[8],inactive
same,AC50,[9],2.68 µM (active) and 1.53 µM (active)
same,outcome,[9],inactive
same,outcome,[10],inactive
same,outcome,[11],inactive
same,AC50,[12],27.5 µM (active)
same,outcome,[12],inactive
same,outcome,[13],inactive
same,outcome,[14],inactive
NC(=S)Nc1ccccc1,outcome,[1],inactive
same,outcome,[2],inactive
same,outcome,[15],inactive
same,outcome,[3],inactive
same,outcome,[4],inactive
same,outcome,[5],inactive
same,outcome,[16],inactive
same,outcome,[17],inactive
same,outcome,[6],inactive
same,outcome,[7],inactive
same,outcome,[8],inactive
same,outcome,[9],inactive
same,outcome,[10],inactive
same,outcome,[11],inactive
same,outcome,[18],inactive
same,outcome,[12],inactive
same,outcome,[14],inactive
CNC(=O)O/N=C/C(C)(C)S(C)=O (stereo not given),outcome,[1],inactive
same,outcome,[2],inactive
same,outcome,[15],inactive
same,outcome,[3],inactive
same,outcome,[4],inactive
same,outcome,[5],inactive
same,outcome,[16],inactive
same,outcome,[17],inactive
same,outcome,[6],inactive
same,outcome,[19],inactive
same,outcome,[7],inactive
same,outcome,[8],inactive
same,AC50,[9],154 µM (active)
same,outcome,[20],inactive
same,outcome,[11],inactive
same,outcome,[18],inactive
same,outcome,[12],inactive
same,outcome,[14],inactive
Nc1ncc([N+](=O)[O-])s1,outcome,[1],inactive
same,outcome,[2],inactive
same,outcome,[15],inactive
same,outcome,[3],inactive
same,outcome,[4],inactive
same,outcome,[5],inactive
same,outcome,[16],inactive
same,outcome,[17],inactive
same,outcome,[6],inactive
same,outcome,[19],inactive
same,outcome,[7],inactive
same,outcome,[8],inactive
same,outcome,[9],inactive
same,outcome,[10],inactive
same,outcome,[11],inactive
same,outcome,[18],inactive
same,outcome,[12],inactive
same,outcome,[13],inactive
same,outcome,[14],inactive
COc1ccccc1OC,outcome,[1],inactive
same,outcome,[2],inactive
same,outcome,[15],inactive
same,outcome,[3],inactive
same,outcome,[4],inactive
same,outcome,[16],inactive
same,outcome,[17],inactive
same,outcome,[6],inactive
same,outcome,[19],inactive
same,outcome,[7],inactive
same,outcome,[8],inactive
same,outcome,[9],inactive
same,outcome,[10],inactive
same,outcome,[20],inactive
same,outcome,[11],inactive
same,outcome,[18],inactive
same,outcome,[12],inactive
same,outcome,[13],inactive
same,outcome,[14],inactive
CC(C)(c1ccccc1)c1ccc(O)c(C(C)(C)c2ccccc2)c1,outcome,[1],inactive
same,outcome,[2],inactive
same,AC50,[15],15.2 µM (active)
same,outcome,[3],inactive
same,outcome,[4],inactive
same,AC50,[5],2.78 µM (active)
same,outcome,[16],inactive
same,outcome,[17],inactive
same,outcome,[6],inactive
same,outcome,[19],inactive
same,AC50,[7],11.1 µM (active)
same,outcome,[8],inactive
same,AC50,[9],17.9 µM (active)
same,AC50,[10],13.3 µM (active)
same,AC50,[20],420 nM (active)
same,AC50,[11],12.7 µM (active)
same,AC50,[12],3.04 µM (active)
same,outcome,[13],inactive
same,outcome,[14],inactive
Cl/C=C\C[N+]12CN3CN(CN(C3)C1)C2,outcome,[1],inactive
same,outcome,[2],inactive
same,outcome,[15],inactive
same,outcome,[3],inactive
same,outcome,[4],inactive
same,AC50,[5],44.6 µM (active)
same,outcome,[16],inactive
same,AC50,[17],100 µM (active)
same,outcome,[6],inactive
same,outcome,[19],inactive
same,outcome,[7],inactive
same,outcome,[8],inactive
same,AC50,[9],158 µM (active)
same,outcome,[10],inactive
same,outcome,[20],inactive
same,outcome,[11],inactive
same,AC50,[18],45.2 µM (active)
same,outcome,[13],inactive
same,outcome,[14],inactive
